Some test systems named below: T-47D breast; BT-549 breast; MDA-MB-435 melanoma; SW-620 colon; MCF7 breast; HCT-116 colon; HCC-2998 colon; KM12 colon.
What all share (assay): NCI-60 one-dose screen, 48 h (100 = growth as untreated, 0 = no growth, -100 = all killed)
Settings in all cases: 10 µM unless noted

Compounds without any hit were thinned out: in the full panel of roughly 83,000, 20% have a hit.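 Method: cells in 96-well plates; compound added at one concentration; 48 h incubation; percent growth measured; values under 10 scored active.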 A number with no mark means an inactive call. Active and inactive are the calls of the source.

Regarding `COc1cccc(-c2nn(-c3ccccc3)cc2-c2ccnc(NCCNC(=O)Nc3ccccc3)c2)c1`, the growth is 20.3% with T-47D breast; 30.2% with BT-549 breast; 42.9% in the assay on MDA-MB-435 melanoma; 71.9% in the assay with SW-620 colon; 56.6% with MCF7 breast; 35.3% in the assay with HCT-116 colon. The growth is 39.1% in the assay with HCC-2998 colon and 37.6% in the assay with KM12 colon.

Regarding `COc1ccc(S(=O)(=O)NCCNc2nccc(-c3c(-c4cccc(F)c4)nc4sccn34)n2)cc1`, the growth in the assay with T-47D breast was 25%; in the assay on BT-549 breast it was 47%; in the assay with MDA-MB-435 melanoma, 14.7%; with SW-620 colon, 52.6%; in the assay with MCF7 breast, 17.1%; in the assay on HCT-116 colon it was 19.7%. Also, the growth in the assay with HCC-2998 colon was 52.9%; in the assay with KM12 colon it was 18.3%.

`CC1(C)CC(=O)C2=C(C1)N(c1ccc(OC(F)(F)F)cc1)C(N)=C(C#N)C2c1ccc(Cl)cc1` (stereo not given): the growth in the assay with T-47D breast was 79.1%; in the assay with BT-549 breast it was 109%; in the assay on MDA-MB-435 melanoma, 93.1%; in the assay on SW-620 colon it was 101%; in the assay on MCF7 breast, 86%; with HCT-116 colon, 68.4%. Moreover, the growth with HCC-2998 colon was 94.7%; with KM12 colon it was 86.9%.

With `COc1ccc(C2C(c3nn[nH]n3)=C(N)Oc3c2ccc2ccccc32)cc1` (stereo not given), the growth is 64.4% in the assay on T-47D breast; 72% with BT-549 breast; -26.6% (active) with MDA-MB-435 melanoma; 29.3% with SW-620 colon; 33.1% in the assay on MCF7 breast; 55.7% with HCT-116 colon. The growth in the assay on HCC-2998 colon is 97.7%; with KM12 colon, 50.2%.

As for `Cc1ccc(Cl)c(NS(=O)(=O)c2ccc(-c3cnc(C4CC4)o3)cc2)c1`, the growth with T-47D breast was 45%; with BT-549 breast, 34.5%; in the assay on MDA-MB-435 melanoma, -59.6% (active); in the assay on SW-620 colon it was 18.6%; with MCF7 breast, 12.4%; in the assay on HCT-116 colon, 13.8%. The figures for the growth in the assay with HCC-2998 colon and with KM12 colon were 26.8% and 16.5%, respectively.

Regarding `O=C(NCCNc1cc(-c2cn(-c3ccccc3)nc2-c2cccc(O)c2)ccn1)Nc1ccccc1`, the growth was 45.9% with T-47D breast; 52.9% with BT-549 breast; 93% in the assay with MDA-MB-435 melanoma; 84.5% with SW-620 colon; 78.4% with MCF7 breast; 53.2% in the assay on HCT-116 colon. In addition, the growth in the assay with HCC-2998 colon was 92.5%; with KM12 colon it was 89.2%.

Regarding `CCN1C(=O)N(CC)C2Nn3c(s/c(=C\c4cccc([N+](=O)[O-])c4)c3=O)=NC21` (stereo not given), the growth with T-47D breast was 59.5%; in the assay on BT-549 breast, 58.5%; in the assay with MDA-MB-435 melanoma, -36.8% (active); with SW-620 colon it was 36.4%; in the assay with MCF7 breast, 35%; in the assay with HCT-116 colon it was 23.6%. In addition, the growth in the assay with HCC-2998 colon was 87.7%; in the assay with KM12 colon, 26.7%.

As to `Cc1cc(=O)oc2c1ccc1oc(C#N)c(C)c12`, the growth in the assay with T-47D breast is 88.6%; in the assay on BT-549 breast, 94%; in the assay with MDA-MB-435 melanoma, 95.5%; in the assay with SW-620 colon it was 95.7%; in the assay on MCF7 breast, 102%; in the assay on HCT-116 colon, 89.9%. The growth with HCC-2998 colon is 106%; in the assay on KM12 colon it was 104%.

As for `COc1ccc(C(=O)/C=C/c2c(C(F)(F)F)nc3sccn23)cc1OC`, the growth is -16.9% (active) in the assay with T-47D breast; 11.3% in the assay on BT-549 breast; 3.47% (active) in the assay with MDA-MB-435 melanoma; 10.4% in the assay on SW-620 colon; 7.83% (active) with MCF7 breast; 6.66% (active) in the assay on HCT-116 colon. The growth in the assay with HCC-2998 colon is 31.4%; in the assay with KM12 colon, 11.2%.

Regarding `Cc1ccc(N2CCN(C(=S)c3cccs3)CC2)cc1`, the growth in the assay with T-47D breast was 86.2%; with BT-549 breast it was 74.2%; in the assay with MDA-MB-435 melanoma it was 109%; in the assay on SW-620 colon, 108%; in the assay with MCF7 breast, 89.3%; in the assay with HCT-116 colon, 93.2%. Moreover, the growth is 94.3% in the assay on HCC-2998 colon and 113% in the assay with KM12 colon.

Turning to `NCCCNc1nc2ccccc2c2c(=O)c3cccc(Cl)c3sc12`, the growth was 35.3% in the assay on T-47D breast; 76.6% with BT-549 breast; -43.3% (active) with MDA-MB-435 melanoma; -79.4% (active) in the assay on SW-620 colon; -86.6% (active) in the assay with MCF7 breast; -92% (active) in the assay with HCT-116 colon. The growth with HCC-2998 colon is -94.1% (active); with KM12 colon, -72.6% (active).

Consider `COc1ccc(-c2cc(-c3ccc(Nc4nc(Nc5ccc(Cl)cc5)nc(Nc5ccc(Cl)cc5)n4)cc3)nc(N)c2C#N)cc1`, for which the growth in the assay with T-47D breast is 3.86% (active); with BT-549 breast, -55.3% (active); with MDA-MB-435 melanoma, -1.59% (active); with SW-620 colon, -3.93% (active); with MCF7 breast, 32.4%; in the assay on HCT-116 colon it was 20.2%. The growth with HCC-2998 colon was -8.77% (active); in the assay on KM12 colon it was 27.7%.

As for `CC1CC2Oc3ccc(Cl)cc3C(=O)N2O1` (stereo not given), the growth with T-47D breast is 104%; in the assay with BT-549 breast it was 105%; in the assay with MDA-MB-435 melanoma it was 105%; in the assay with SW-620 colon, 99.2%; with MCF7 breast, 112%; in the assay with HCT-116 colon it was 107%. Further, the growth in the assay on HCC-2998 colon is 97.5%; in the assay on KM12 colon, 107%.

In the case of `CCN(CC)CCn1nc2c3c(cccc3c1=O)-c1ccccc1-2`, the growth was 9.48% (active) in the assay with T-47D breast; 59.3% in the assay with BT-549 breast; 39.7% with MDA-MB-435 melanoma; 14.3% with SW-620 colon; 4.36% (active) in the assay on MCF7 breast; 16.3% in the assay with HCT-116 colon. Further, the growth in the assay on HCC-2998 colon was 34.7%; with KM12 colon it was 34%.

Regarding `COc1cccc(-c2nn(-c3ccccc3)cc2-c2ccnc(NCCNC(=O)Nc3cccc(C(F)(F)F)c3)c2)c1`, the growth was 0.52% (active) with T-47D breast; 26.1% in the assay on BT-549 breast; 29.1% with MDA-MB-435 melanoma; 39% in the assay on SW-620 colon; 15.3% in the assay with MCF7 breast; 10.5% in the assay with HCT-116 colon. Besides, the growth in the assay on HCC-2998 colon is -47% (active); in the assay with KM12 colon, 2.54% (active).

Values taken from PubChem BioAssay (NCI).
